12-LOX inh: Primary qHTS assay for inhibitors of human arachidonate 12S-lipoxygenase (ALOX12): Round 2 | 1.1% of 580,000 active | purified 12hLO, xylenol orange hydroperoxide absorbance | Polyunsaturated fatty acid lipoxygenase ALOX12 (Homo sapiens), P18054 | Potency, µM (series often up to 108 µM), for inactives: at the top dose activity change, negative = inhibition, actives largely listed as inhibitors; also: potency is read from the fitted curve at half-maximal effect
Target sequence (P18054 whole entry, looked up): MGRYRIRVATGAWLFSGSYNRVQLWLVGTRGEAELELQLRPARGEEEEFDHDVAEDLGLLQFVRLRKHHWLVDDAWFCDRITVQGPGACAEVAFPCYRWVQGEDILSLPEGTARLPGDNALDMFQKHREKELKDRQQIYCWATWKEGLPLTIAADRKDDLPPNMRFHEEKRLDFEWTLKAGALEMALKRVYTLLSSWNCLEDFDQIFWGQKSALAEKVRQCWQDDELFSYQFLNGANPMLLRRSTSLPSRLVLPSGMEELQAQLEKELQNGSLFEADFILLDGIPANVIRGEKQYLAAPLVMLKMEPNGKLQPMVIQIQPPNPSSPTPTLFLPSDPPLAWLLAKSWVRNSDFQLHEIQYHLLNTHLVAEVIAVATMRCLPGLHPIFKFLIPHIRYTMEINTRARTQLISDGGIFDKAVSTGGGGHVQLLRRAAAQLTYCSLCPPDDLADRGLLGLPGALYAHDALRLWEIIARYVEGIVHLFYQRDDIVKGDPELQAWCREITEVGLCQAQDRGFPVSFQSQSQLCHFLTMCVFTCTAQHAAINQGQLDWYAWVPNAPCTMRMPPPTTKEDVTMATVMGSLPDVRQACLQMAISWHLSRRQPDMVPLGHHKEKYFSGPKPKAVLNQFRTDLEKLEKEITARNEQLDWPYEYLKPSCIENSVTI
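Purified human 12hLO at 150 nM in 25 mM Hepes, 0.01% Triton X-100, pH 7.0, preincubated 15 min at room temperature with compound. Reaction started with 40 uM arachidonic acid, 30 min at room temperature. Hydroperoxide measured by Fe-xylenol orange, 573/405 nm absorbance ratio.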
DT40 TDP1 no CPT: qHTS for Inhibitors of human tyrosyl-DNA phosphodiesterase 1 (TDP1): qHTS in cells in absence of CPT | Potency, µM (doses to about 46.2 µM), for the others: at the highest dose activity change, negative = growth inhibition, actives largely listed as inhibitors | DT40 Tdp1-/- hTDP1 cells, no CPT, ATP luminescence, 48 h | 15% of 420,000 active | AID 686978, 2013; also: potency is read from the fitted curve at half-maximal effect; nearly all actives have a fitted effect of over 55% in size
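Stably hTDP1-transfected Tdp1-null chicken DT40 cells were treated with library compounds minus camptothecin and grown for at least 48 hr at 37 °C, after which cellular ATP was quantified by luminescence.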
TDP1 cell CPT: qHTS for Inhibitors of human tyrosyl-DNA phosphodiesterase 1 (TDP1): qHTS in cells in presence of CPT; AID 686979, 2013; Potency, µM (top dose mostly 46.2 µM), for inactives: at the top dose activity change, negative = growth inhibition, hits mostly inhibitors; 12% of 420,000 active; chicken DT40 Tdp1-/-;hTDP1 cells + 20 nM CPT, ATP luminescence, 48 h; also: potency is read from the fitted curve at half-maximal effect; nearly all actives have a fitted effect of over 55% in size
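Cell growth measured by CellTiter-Glo luminescence after a minimum 48 h, 37 C compound exposure with 20 nM CPT in Tdp1-knockout DT40 cells stably expressing hTDP1, seeded 400/well; qHTS titration format.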
HT1080 IDH1KD tx: qHTS for induction of synthetic lethality in tumor cells producing 2HG: qHTS for the HT-1080-IDH1KD cell line; Potency, µM (doses to about 46.1 µM), inactives show top-dose activity, negative = toxicity, hits mostly cytotoxic; AID 686971, 2013; 2% of 360,000 active; HT-1080 IDH1 knockdown viability, ATP luminescence, 48 h;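 also: potency is read from the fitted curve at half-maximal effect; 0% = DMSO wells and -100% = cell-free medium wells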
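Assay cells: HT-1080 with IDH1 knockdown, 750 per well, RPMI/5% FBS. Exposure: 48 h at 37 °C following 2 h pre-incubation. Read: CellTiter-Glo luminescence; fitted concentration-response, curve class assigned.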
IL-1B inflam inh: qHTS for Inhibitors of Inflammasome Signaling: IL-1-beta AlphaLISA Primary Screen; 4.7% of 360,000 active; AID 743279, 2014; activity change, % at 57.5 µM; THP-1 LPS/ATP IL-1B secretion, AlphaLISA, 16 h; hits give low values; in the data active = activity change below about -50%; inconclusive = mostly about -30% to -49%
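Secreted IL-1B measured by AlphaLISA bead assay after 16 h compound exposure of THP-1 cells; compounds (final up to 57.5 uM) added 1 h before LPS (250 ng/mL) and ATP (1.25 mM) stimulation; lower signal means less secretion.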
HT1080-NT tox: qHTS for induction of synthetic lethality in tumor cells producing 2HG: qHTS for the HT-1080-NT fibrosarcoma cell line | Potency, µM (highest dose often 46.1 µM), for inactives: at the top dose activity, negative = less viability, most hits filed as cytotoxic | AID 686970, 2013 | 1.6% of 360,000 active | HT-1080-NT fibrosarcoma viability, CellTiter-Glo ATP luminescence, 48 h;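 also: NT is the 2HG producing partner of a matched IDH1 knockdown line; potency is read from the fitted curve at half-maximal effect; 0% = DMSO-treated cells and -100% = media-only wells without cells; nearly all actives have a fitted effect of over 55% in size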
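Compounds were tested in concentration-response format on HT-1080-NT cells for 48 hours at 37 degrees C. Cell viability came from CellTiter-Glo luminescence; curves were classified by r2, response magnitude and activity.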
Numbers without * were called inactive; ! = not active in a repeat; [ ] = another dose, or the depositor's remark. The full list was thinned out, with hits kept by preference. Unless noted, calls follow the shape of the dose curve; as a rule, active = well fitted curve in the direction sought with a large enough effect; inconclusive = small, poorly fitted or top-dose-only effect, or another doubt; inactive = no such curve, though single readings can be large; an effect the other way counts as inactive or inconclusive. Unless noted, % is scaled to controls: 0 for no effect and ±100 for the full control effect.

How did COc1ccc(C(=O)C/C(=C\C(=O)c2ccc(C)cc2)c2ccccc2)cc1 do in these assays?
12-LOX inh: 1%; DT40 TDP1 no CPT: 23µM*; TDP1 cell CPT: 18µM*; HT1080 IDH1KD tx: -29%; IL-1B inflam inh: -24; HT1080-NT tox: inconclusive

What do the screens show for `CC1=C[C@@H](CNC(=O)c2ccccn2)[C@H](C(C)C)C[C@H]1Cc1nnc(-c2ccncc2)o1`?
12-LOX inh: 0%[176 µM]

Results for CCOc1ccccc1NC(=O)Cn1ccn2nc(-c3ccc(F)cc3)c(CO)c2c1=O ?
12-LOX inh: 6%

How did O=C(Nc1ccc(Br)cc1)C1CCCN1S(=O)(=O)c1cccs1 (stereo not drawn) do in these assays?
12-LOX inh: 0%; DT40 TDP1 no CPT: 13µM*; TDP1 cell CPT: 21µM*; HT1080 IDH1KD tx: -16%; IL-1B inflam inh: 6; HT1080-NT tox: -12%

Results for OC(c1cc(-c2cccc(Cl)c2)nc2ccccc12)C1CCCCN1 (stereo not drawn) ?
12-LOX inh: 35µM*; DT40 TDP1 no CPT: 2.6µM*; TDP1 cell CPT: 16µM*; HT1080 IDH1KD tx: 2.9µM*; IL-1B inflam inh: -101*; HT1080-NT tox: 4.1µM*

How did COc1ccccc1NS(=O)(=O)c1cc(NC(=O)C(C)(C)C)ccc1N1CCOCC1 do in these assays?
12-LOX inh: -19%; DT40 TDP1 no CPT: -23%; TDP1 cell CPT: inconclusive; HT1080 IDH1KD tx: 11%; IL-1B inflam inh: -18; HT1080-NT tox: 12%

What do the screens show for `O=C(Nc1nc(-c2cc3ccccc3oc2=O)cs1)c1ccco1`?
12-LOX inh: -17%; DT40 TDP1 no CPT: inconclusive; TDP1 cell CPT: inconclusive; HT1080 IDH1KD tx: 11%; IL-1B inflam inh: 1; HT1080-NT tox: -3%

What do the screens show for `COc1cccc(/C=N/NC(=O)CSc2ccccc2C)c1O`?
12-LOX inh: -25%; DT40 TDP1 no CPT: 1.3µM*; TDP1 cell CPT: 1.2µM*; HT1080 IDH1KD tx: 26µM*; IL-1B inflam inh: 46; HT1080-NT tox: inconclusive

Results for CCCc1nc2oc3cc(OC)ccc3c(=O)c2c(=O)n1Cc1ccco1 ?
12-LOX inh: inconclusive; DT40 TDP1 no CPT: inconclusive; TDP1 cell CPT: 0%; HT1080 IDH1KD tx: 8%; IL-1B inflam inh: -5; HT1080-NT tox: 7%

What do the screens show for `COc1ccc(NC(=O)c2sc3nc(C)nc(N4CCOCC4)c3c2C)c(OC)c1`?
12-LOX inh: 14%; DT40 TDP1 no CPT: -22%; TDP1 cell CPT: -3%; HT1080 IDH1KD tx: 7%; IL-1B inflam inh: 10; HT1080-NT tox: 16%

Results for CCOc1ccccc1CNC(=O)c1oc2ccc3c(c2c1C)C(=O)CC(C)(C)O3 ?
12-LOX inh: 0%; DT40 TDP1 no CPT: 13µM*; TDP1 cell CPT: inconclusive

What do the screens show for `COc1cc2c3nnc(-c4ccc(F)cc4)c-3cn(Cc3cccc(C)c3)c2cc1OC`?
12-LOX inh: inconclusive; DT40 TDP1 no CPT: 2.6µM*; TDP1 cell CPT: 1.8µM*; HT1080 IDH1KD tx: -7%; IL-1B inflam inh: -98*; HT1080-NT tox: -11%

How did Cc1sc(NC(=O)c2ccco2)c(C(c2cccnc2)N2CCN(CCO)CC2)c1C (stereo not drawn) do in these assays?
12-LOX inh: 5%; DT40 TDP1 no CPT: 0%; TDP1 cell CPT: -29%; HT1080 IDH1KD tx: 0%; IL-1B inflam inh: -12; HT1080-NT tox: -6%

What do the screens show for `COc1ccc2ccc(OC)c(/C=N/NC(=O)c3cc4ccccc4o3)c2c1`?
12-LOX inh: 4%; DT40 TDP1 no CPT: 18µM*; TDP1 cell CPT: inconclusive; HT1080 IDH1KD tx: inconclusive; IL-1B inflam inh: -4; HT1080-NT tox: inconclusive

Results for CCc1ccc(CNc2ccc(N3CCN(C(C)=O)CC3)cc2)cc1 ?
12-LOX inh: 32µM*; DT40 TDP1 no CPT: 18µM*; TDP1 cell CPT: -19%; HT1080 IDH1KD tx: inconclusive; IL-1B inflam inh: -4; HT1080-NT tox: -3%

Results for O=C(CCC1CCN(S(=O)(=O)c2ccccc2)CC1)N1CCCCC1 ?
12-LOX inh: 21%

How did CCCN1C/C(=C/c2cccc([N+](=O)[O-])c2)C(=O)/C(=C/c2cccc([N+](=O)[O-])c2)C1 do in these assays?
12-LOX inh: 15%; DT40 TDP1 no CPT: 0.65µM*; TDP1 cell CPT: 1µM*; HT1080 IDH1KD tx: 23µM*; IL-1B inflam inh: -94*; HT1080-NT tox: -5%

How did O=C(N/N=C/c1ccncc1)c1cc2c(ccc3ccccc32)o1 do in these assays?
12-LOX inh: 455%; DT40 TDP1 no CPT: -7%; TDP1 cell CPT: 6%; HT1080 IDH1KD tx: 6%; IL-1B inflam inh: -3; HT1080-NT tox: -2%

What do the screens show for `Oc1c(Cl)cc(Cl)cc1CNc1nccs1`?
12-LOX inh: -1%; DT40 TDP1 no CPT: -9%; TDP1 cell CPT: -1%; HT1080 IDH1KD tx: -14%; IL-1B inflam inh: 25; HT1080-NT tox: -19%

What do the screens show for `CN(C)c1ccc(CN(Cc2ccco2)C(=O)c2ccc(C(C)(C)C)cc2)cc1`?
12-LOX inh: -18%; DT40 TDP1 no CPT: 21µM*; TDP1 cell CPT: 16µM*

What do the screens show for `Cc1ccc(SC(C)C(=O)Nc2ccc(OCc3ccccc3)cc2)cc1` (stereo not drawn)?
12-LOX inh: -26%

How did COc1ccc(NCC(O)COc2ccc(C(C)(C)C)cc2)cc1 (stereo not drawn) do in these assays?
12-LOX inh: -1%; DT40 TDP1 no CPT: inconclusive; TDP1 cell CPT: inconclusive; HT1080 IDH1KD tx: inconclusive; IL-1B inflam inh: -65*; HT1080-NT tox: inconclusive

What do the screens show for `CN(C)S(=O)(=O)c1ccc(C(=O)Nc2ccnn2C2CCCCC2)cc1`?
12-LOX inh: -9%; DT40 TDP1 no CPT: 16µM*; TDP1 cell CPT: inconclusive; HT1080 IDH1KD tx: -6%; IL-1B inflam inh: 11; HT1080-NT tox: -10%

How did C[C@H](CO)N1C[C@H](C)[C@@H](CN(C)C(=O)Nc2ccc(C(F)(F)F)cc2)Oc2ccc(NS(=O)(=O)c3ccccc3)cc2C1=O do in these assays?
12-LOX inh: 0%; DT40 TDP1 no CPT: inconclusive; TDP1 cell CPT: 3.7µM*; HT1080 IDH1KD tx: -24%; IL-1B inflam inh: -12; HT1080-NT tox: -14%

Results for Nc1cc(-c2ccncc2)c[nH]c1=O ?
12-LOX inh: -4%; DT40 TDP1 no CPT: 16µM*!; TDP1 cell CPT: inconclusive; HT1080 IDH1KD tx: 4%; IL-1B inflam inh: 19; HT1080-NT tox: 27%

What do the screens show for `O=C(c1cc(=O)c2ccccc2o1)N1CCCC1Cc1ccccc1` (stereo not drawn)?
12-LOX inh: 8%

Results for COc1ccccc1N(CC(=O)NCCSCc1ccccc1)S(=O)(=O)c1ccc(C)cc1 ?
12-LOX inh: inconclusive; DT40 TDP1 no CPT: 12µM*; TDP1 cell CPT: 9.2µM*; HT1080 IDH1KD tx: inconclusive; IL-1B inflam inh: -19; HT1080-NT tox: -16%

Results for Cc1nc(-c2ccc(F)cc2)n(CC(=O)Nc2cc(C(F)(F)F)ccc2Cl)c(=O)c1CCO ?
12-LOX inh: -2%

What do the screens show for `O=S(=O)(c1ccccc1)c1ncc(C(F)(F)F)cc1O`?
12-LOX inh: 1%; DT40 TDP1 no CPT: 8%; TDP1 cell CPT: 7%; HT1080 IDH1KD tx: 7%; IL-1B inflam inh: -4; HT1080-NT tox: 3%
